# In the supplement of paper PMC12669032:
# Values without a mark were called inactive.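 How the source made its calls: active = AUC reduced over 20% with Padj below 0.05 in at least 2 of 3 replicates; inactive = otherwise.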
# What was measured:
# Experiment in all cases: growth AUC relative to DMSO control (median of replicates) (fraction); higher = more growth (less inhibition), active = hit call of the paper
# Details in all cases: 20 µM; 24 h
# Akkermansia muciniphila = tested on: Akkermansia muciniphila
# Method in brief: (§1)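 OD600 was recorded every hour for 24 h in anaerobic monocultures of gut bacteria kept at 37 °C in mGAM, seeded at OD600 0.05 and given 20 µM compound in 1% DMSO. The area under each growth curve was scaled to the plate median of solvent-only wells, or to row and column medians for the industrial chemical plate. Before this step, the minimum OD was set to 0. Reported values are medians of three biological replicates run on separate days.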
# Bacteroides caccae = tested on: Bacteroides caccae
# Method in brief: as §1
# Bacteroides clarus = tested on: Bacteroides clarus
# Method in brief: as §1
# Bacteroides dorei = tested on: Bacteroides dorei
# Method in brief: as §1
# Bacteroides stercoris = tested on: Bacteroides stercoris
# Method in brief: as §1
# [1] = tested on: Bacteroides thetaiotaomicron
# Method in brief: as §1
# Bacteroides uniformis = tested on: Bacteroides uniformis
# Method in brief: as §1
# [2] = tested on: Bifidobacterium longum subsp. longum
# Method in brief: as §1
# Clostridium difficile = tested on: Clostridium difficile
# Method in brief: as §1
# Collinsella aerofaciens = tested on: Collinsella aerofaciens
# Method in brief: as §1
# Coprococcus comes = tested on: Coprococcus comes
# Method in brief: as §1
# Escherichia coli ED1a = tested on: Escherichia coli ED1a
# Method in brief: as §1
# Escherichia coli IAI1 = tested on: Escherichia coli IAI1
# Method in brief: as §1
# Eubacterium rectale = tested on: Eubacterium rectale
# Method in brief: as §1
# [3] = tested on: Fusobacterium nucleatum subsp. animalis
# Method in brief: as §1
# Lactobacillus gasseri = tested on: Lactobacillus gasseri
# Method in brief: as §1
# Lactobacillus paracasei = tested on: Lactobacillus paracasei
# Method in brief: as §1
# Odoribacter splanchnicus = tested on: Odoribacter splanchnicus
# Method in brief: as §1
# [4] = tested on: Parabacteroides distasonis
# Method in brief: as §1
# Parabacteroides merdae = tested on: Parabacteroides merdae
# Method in brief: as §1
Compound,growth AUC (Akkermansia muciniphila),growth AUC (Bacteroides caccae),growth AUC (Bacteroides clarus),growth AUC (Bacteroides dorei),growth AUC (Bacteroides stercoris),growth AUC [1],growth AUC (Bacteroides uniformis),growth AUC [2],growth AUC (Clostridium difficile),growth AUC (Collinsella aerofaciens),growth AUC (Coprococcus comes),growth AUC (Escherichia coli ED1a),growth AUC (Escherichia coli IAI1),growth AUC (Eubacterium rectale),growth AUC [3],growth AUC (Lactobacillus gasseri),growth AUC (Lactobacillus paracasei),growth AUC (Odoribacter splanchnicus),growth AUC [4],growth AUC (Parabacteroides merdae)
CCCN(CCC)C(=O)SCc1ccccc1,1.04,0.994,0.996,0.976,1.13,0.972,0.985,0.967,0.987,0.998,1.01,1.01,0.985,1.09,1.01,1.02,0.963,1.08,0.89,0.998
CC(C)c1ccc(NC(=O)N(C)C)cc1,1.04,0.978,0.987,1.02,0.937,1.02,1.02,1.18,0.995,0.947,0.979,0.972,0.97,1.05,1.07,0.934,0.98,1.12,0.998,0.935
O=C1C2CC=CCC2C(=O)N1SC(Cl)(Cl)Cl (stereo not given),0.981,1.03,1.01,1.03,1.08,1.01,1.02,0.981,1.04,1.02,1.03,1.02,1.02,1.1,1.1,1.06,1.01,0.999,1.07,1.02
N#Cc1c(Cl)c(Cl)c(Cl)c(C#N)c1Cl,0.96,0.984,0.563 (active),0.931,0.566 (active),0.0851 (active),0.218 (active),0.782 (active),0.997,0.864,0.974,0.967,0.96,0.714,0.908,0.558 (active),0.872,0.927,0.682 (active),0.823
CCCCCCCC(=O)Oc1c(I)cc(C#N)cc1I,1.1,0.886,0.864,0.962,1.1,0.951,0.88,1.03,0.998,0.989,0.995,0.985,0.896,1.09,1.16,0.89,1.01,0.91,0.91,0.908
ClC1=C(Cl)[C@]2(Cl)[C@@H]3[C@H]4C[C@H]([C@@H]5O[C@H]45)[C@@H]3[C@@]1(Cl)C2(Cl)Cl,0.861,0.979,0.864,0.958,0.773,0.925,0.709 (active),0.962,1,0.936,0.943,0.994,0.966,1.02,1.05,0.936,0.963,0.998,0.897,0.946
N#CC(CCc1ccc(Cl)cc1)(Cn1cncn1)c1ccccc1 (stereo not given),1.02,0.967,0.961,0.952,0.941,0.94,0.873,0.978,0.957,0.968,0.969,1.03,1.02,1.07,0.942,0.904,0.952,0.88,0.57 (active),0.96
N#CN=C1SCCN1Cc1ccc(Cl)nc1,0.871,1,1,0.967,1.22,0.999,0.991,1.04,1.02,0.98,1.04,0.966,0.996,0.979,1.11,1.03,0.963,1.02,1.03,1.01
CC(Oc1ccc(Cl)cc1Cl)C(=O)O (stereo not given),1.09,1.02,0.987,0.942,0.981,1,0.979,1.04,1.01,0.976,1.02,0.978,0.966,1.04,0.97,0.927,0.989,0.965,0.857,0.973
COC(=O)C(C)(Cl)Cl,0.86,0.984,1.01,1.02,1,1.04,0.968,1.02,1.01,1.01,0.987,0.977,1.02,0.934,1.03,1.18,1.03,0.956,1.05,1.04
COc1cc(Cl)c(OC)cc1Cl,1.03,1.04,1,1.04,1.01,1.04,1,0.995,1.05,1.11,1.04,1.03,1.01,0.986,0.951,0.94,0.94,1,1.02,1.05
Nc1nc(N)nc(Cl)n1,1.01,1.05,1.02,1.01,1.16,1.01,1.02,1.01,1.03,0.992,1.02,1.04,1.01,0.971,1.08,1.02,0.991,1,1.01,1.02
CCOc1nc(NC)nc(NC(=O)NS(=O)(=O)c2ccccc2C(=O)OC)n1,0.947,1.01,1.01,1.02,0.97,0.988,0.998,0.967,0.979,0.992,0.996,1.02,1.02,0.974,1.04,1.23,1.04,1.04,1.05,1.03
CCCOCC(=Nc1ccc(Cl)cc1C(F)(F)F)n1ccnc1,1.03,0.955,0.919,0.982,1.16,0.934,0.913,1.03,0.922,0.941,0.505 (active),0.994,0.995,0.382 (active),1.11,0.894,0.938,0.932,0.746 (active),0.894
Cc1[nH]c(=O)n(C(C)(C)C)c(=O)c1Cl,1.07,1,0.993,0.96,0.979,1,0.981,0.978,0.997,0.924,0.999,0.983,0.942,1.01,0.978,0.927,1.06,1.02,0.968,0.995
O=C(O)c1nc(Cl)ccc1Cl,1.11,1.01,1.02,1.03,1.11,0.993,1.01,1.03,0.975,0.982,1.03,0.995,1.01,0.952,0.998,1.09,1.03,1.01,1.03,1.03
COC(=O)C1(O)c2ccccc2-c2ccccc21,0.893,1.03,0.97,1,1.01,0.981,0.984,0.996,0.991,1.03,0.939,0.966,1.01,0.95,0.911,1.07,1,0.988,1.03,0.993
CC(C)N(C)S(=O)(=O)NC(=O)c1cc(-n2c(=O)cc(C(F)(F)F)n(C)c2=O)c(F)cc1Cl,0.916,1.02,0.989,1,1.09,0.951,0.94,1,0.976,1.04,1.03,1.02,1,1.01,0.98,1.02,1.04,0.99,1.08,1
COC(=O)c1ccccc1S(=O)(=O)NC(=O)N(C)c1nc(C)nc(OC)n1,0.981,0.984,0.979,0.984,1.05,0.99,1,1.01,0.984,1.03,1.01,0.982,0.978,0.968,1,1.06,0.992,1.01,0.98,1
C/C(=N\NC(=O)Nc1cc(F)cc(F)c1)c1ncccc1C(=O)[O-].[Na+],1.33,1,1.01,0.77,1.05,1.01,0.946,0.987,1,0.965,1.01,0.973,0.995,1.12,1.09,0.796,0.975,1.07,0.875,1.01
CNC(=O)Oc1cc(C)c(SC)c(C)c1,1.07,0.934,1,0.971,0.912,1.01,0.989,1.34,1.01,0.934,1.01,0.987,0.967,0.982,0.984,0.883,0.931,1.11,1.02,0.912
C=C/C=C/CC1=C(C)C(OC(=O)[C@@H]2C(/C=C(\C)C(=O)OC)C2(C)C)CC1=O.C=C/C=C/CC1=C(C)[C@@H](OC(=O)[C@@H]2C(C=C(C)C)C2(C)C)CC1=O (stereo not given in full),0.901,0.966,0.918,1.02,0.87,0.967,0.971,0.698,1.01,0.949,0.953,1.01,0.966,0.858,1.04,1.02,0.864,0.985,0.954,0.932
CCSC(=O)N1CCCCCC1,0.873,1.05,0.974,1,1,0.995,0.966,0.992,0.992,0.981,1.02,0.991,0.993,0.977,1.06,1.06,0.954,0.947,0.997,1
